# MIN6 prolif: inducers of MIN6 beta-cell proliferation, primary screen, ATP luminescence, uHTS; MIN6 cells proliferation, ATPlite luminescence, 48 h; cells starved in 0.2% serum; 100% = growth in 10% serum; AID 2380, 2010; actives 0.29% (n = 330,000); proliferation, % at 10 µM;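 active = compounds whose signal lies at least 3.5 SD above the mean of all wells on their plate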;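 note: 0% = DMSO-treated cells in low-serum medium and 100% = 10% serum control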
# Calpain2 inh: inhibitors of pig calpain II, primary screen, biochemical, fluorogenic peptide substrate, 1536-well; inhibition, % at 16 µM; actives 0.37% (n = 220,000); purified calpain II, 30 min;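 active = inhibition above about 50%, limit read from the data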
# H9c2 protect: cardioprotection against H2O2-induced cell death, primary screen, uHTS, H9c2 cells, ATPLite luminescence | H9c2 cardiomyocytes, H2O2 injury protection, 2 h | protection from H2O2 cell death, % at 20 µM | actives 0.63% (n = 360,000);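 active = compounds giving at least 50% protection of heart cells from peroxide-induced death in the single-dose screen, raw or plate-pattern-corrected value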;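 note: 0% = DMSO wells with peroxide and 100% = DMSO wells without peroxide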
# FAS TE block: FAS thioesterase domain inhibitors, primary screen, biochemical, fluorescence intensity, uHTS; Fatty acid synthase (Homo sapiens), P49327; recombinant FAS-TE, OMFH fluorogenic substrate, fluorescence endpoint; inhibition, % at 15 µM; actives 0.67% (n = 360,000); AID 602261, 2012;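 active = compounds whose normalised, plate-corrected inhibition of enzyme fluorescence in the single-dose primary screen is 50% or more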;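 note: 0% = DMSO with enzyme and 100% = substrate without enzyme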
# H9c2 TAG inh: inhibitors of triacylglycerol accumulation, primary screen, cell-based, uHTS, fluorescence, H9c2. H9c2 cells, Nile Red lipid (TAG) fluorescence; cells loaded with 200 µM oleic acid. inhibition, % at 12.5 µM. actives 0.66% (n = 230,000);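 active = pattern-corrected inhibition of lipid staining of at least 50% with the nuclear-stain viability signal not falling by more than 50%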;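 note: 0% = DMSO wells and 100% = triacsin C control wells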
# aDG glyco act: activators of alpha-DG glycosylation, primary screen, uHTS, Pro5-aDG cells, AlphaScreen; alpha-DG glycosylation AlphaScreen (IIH6); 0% Pro5, 100% B10-LARGE cell signal; activation, % at 10 µM; actives 0.22% (n = 360,000);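 active = activation of at least 8% versus controls, or a plate z-score of at least 8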;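 note: Pro5 are CHO cells carrying HIG-tagged alpha-DG that lacks glycosylation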
# aDG glyco conf: alpha-DG glycosylation enhancers, retest, confirmation, single concentration, Pro5-aDG cells; shares compounds with aDG glyco act; IIH6 AlphaLISA; scaled to LARGE-overexpressing B10 cells as 100%; activation, % at 10 µM (by protocol); actives 17% (n = 600);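 active = activation of at least 7% in one or more replicates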;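 note: cells exposed to compound for two days before detection; 0% = DMSO-treated Pro5 cells and 100% = DMSO-treated B10-LARGE cells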
# * hit, by the source's call; . = no result given. Shown are actives, neighbours in structure and some others; about 2.3% of the full set was active somewhere.
SMILES,MIN6 prolif,Calpain2 inh,H9c2 protect,FAS TE block,H9c2 TAG inh,aDG glyco act,aDG glyco conf
COc1ccc(OC)c(CN2C(=O)c3ccccc3C2c2nnnn2-c2c(C)cccc2C)c1 (centres undefined),.,.,.,17.9,.,-0.2,.
CC(=O)Nc1nc(CC(=O)c2ccccc2)cs1,2.1,.,3.1,-5.2,10.6,8.4*,1.1
CN1CCN(C2=C(NS(=O)(=O)c3cccs3)C(=O)c3ccccc3C2=O)CC1,-3.2,-21.8,-11.8,-1.0,15.9,0.7,.
Cc1nn(Cc2ccc(Cl)cc2Cl)c(C)c1NC(=O)CCl,-6.5,15.5,-4.7,-2.6,.,0.5,.
CCOc1ccc(Oc2cc(NC(=O)c3ccco3)cc([N+](=O)[O-])c2)cc1,.,-14.3,-4.8,41.5,.,-0.2,.
O=C(O)CNS(=O)(=O)c1ccc(Br)s1,-1.9,-17.2,5.4,-2.7,-4.4,0.2,.
CCN1CCN(c2ccc(NC(=O)COc3ccc(Cl)cc3C)cc2)CC1,-6.2,.,1.4,2.2,-7.0,5.2*,2.2
O=C(CSc1ccc(Cl)cc1)N/N=C/c1ccc([N+](=O)[O-])o1,-6.5,.,-5.0,11.8,.,3.2*,-1.2
Cc1cc(Br)ccc1OCCCCNC(C)(C)C,-2.8,10.8,18.3,-3.6,23.0,4.3*,7.2*
CC(=O)n1cc(/C=N/NC(=O)c2ccc([N+](=O)[O-])cc2)c2ccccc21,-3.3,.,10.6,20.6,.,-0.1,.
CC(C)OCCCNC(=O)CN1C(=O)CSc2ccc(S(=O)(=O)N3CCOCC3)cc21,.,.,-0.3,-7.3,2.5,-0.2,.
Cc1cc(C)n2nc(C(=O)N/N=C/c3ccccc3Cl)nc2n1,-2.0,-14.6,18.9,-3.9,16.0,-0.5,.
CN(CC(=O)Nc1cccc(Cl)c1)S(=O)(=O)c1ccc2[nH]c(=O)oc2c1,-0.2,.,-3.1,-10.1,.,5.7*,-0.7
CC(=O)/C(N=Nc1ccc(C(=O)O)cc1)=C(\C)O,-3.0,-9.4,-3.2,-4.3,-4.3,0.0,.
CSc1nc(N)c(C#N)c(-c2ccc(Cl)cc2)c1C#N,-2.3,-19.6,-13.6,33.8,7.0,-0.3,.
CCn1c2c(c(=N)c3ccccc31)CCC2,-1.8,-5.0,-5.9,-7.6,-14.8,3.4*,0.1
O=C(Cn1ncc2c(=O)oc3ccccc3c21)NCC1COc2ccccc2O1 (centres undefined),1.4,-27.5,4.3,9.1,-2.9,8.2*,0.0
CCN(CC)CCCN(C(=O)c1ccccc1F)c1nc(-c2ccc(OC)cc2)cs1,-4.3,.,-0.2,2.0,48.6,4.0*,1.9
CC1CCCN(Cc2cnc(Cl)s2)C1 (centres undefined),0.9,40.4,-2.0,-1.2,6.7,0.1,.
COc1ccccc1NNC(=O)c1cc(C(C)(C)C)nn1Cc1ccccc1,-2.7,-12.0,23.1,16.3,1.6,-0.1,.
O=C(Cc1cccs1)N/N=C\c1ccc([N+](=O)[O-])s1,-6.2,36.6,-11.9,-2.5,-1.2,12.7*,3.9*
O=C(CNC(=O)c1ccccc1Cl)N/N=C/c1ccc([N+](=O)[O-])s1,-6.2,14.2,-2.7,-8.0,.,11.8*,6.5*
Cc1cccc(OCC(=O)Nc2cc(S(=O)(=O)N3CCOCC3)ccc2N2CCCC2)c1C,-2.4,.,-14.5,17.8,-13.6,7.4*,-0.1
O=S(=O)(c1ccc(F)cc1)N1CCN(c2nc(-c3cccnc3)nc3ccccc23)CC1,-5.9,.,34.8,22.3,13.5,-0.1,.
CNc1nc(-c2c(C)n(C)c3ccc(OC)cc23)cs1,-0.3,.,2.5,-24.3,.,3.0*,4.1
O=C(c1ccc2c(c1)OCO2)N1CCCc2ccccc21,-2.2,-27.3,4.0,-3.1,.,0.0,.
